Assay results from article PMC5540273 (PLoS ONE, 2017).

How the values were obtained:
Conditions in all cases: concentration: 1 μM, replicates: in singlicate; n = 1
ERK1 = test system: T1, ERK1
T1 construct: gene MAPK3

ERK2 = test system: T2, ERK2
T2 construct: gene MAPK1

ERK3 = test system: T3, ERK3
T3 construct: gene MAPK6

ERK4 = test system: T4, ERK4
T4 construct: gene MAPK4

ERK5 = test system: T5, ERK5
T5 construct: gene MAPK7

ERK8 = test system: T6, ERK8
T6 construct: gene MAPK15

ERN1 = test system: ERN1
FAK = test system: T7, FAK
T7 construct: gene PTK2

FER = test system: FER
FES = test system: FES
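Further: KINOMEscan kinase panel screen.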

Structure (SMILES) | %Inh (ERK1) | %Inh (ERK2) | %Inh (ERK3) | %Inh (ERK4) | %Inh (ERK5) | %Inh (ERK8) | %Inh (ERN1) | %Inh (FAK) | %Inh (FER) | %Inh (FES)
Cl.Cl.NCC(NC(=O)c1cc(-c2cccnc2)c(-c2ccnc3[nH]ccc23)s1)c1ccccc1 (centres unmarked) [GSK1323434] | 0% | 8% | 3% | 33% | 0% | 16% | 6% | 0% | 50% | 44%
COc1cc(Nc2nccc(N3CCC(NS(=O)(=O)c4ccc(NC(C)=O)cc4)CC3)n2)cc(OC)c1OC [GSK1379825] | 0% | 0% | 83% | 0% | 0% | 29% | 0% | 0% | 6% | 48%
COc1cccc(C2=C(Nc3cccc(O)c3)C(=O)NC2=O)c1 [SB-390771] | 3% | 0% | 6% | 26% | 0% | 16% | 0% | 0% | 0% | 2%
CC(C)c1nc(-c2ccc(F)c(NS(=O)(=O)c3c(F)cccc3F)c2)c(-c2ccnc(Nc3ccc(N4CCOCC4)nc3)n2)s1 [GSK1804250] | 8% | 0% | 1% | 0% | 10% | 38% | 49% | 0% | 41% | 15%
c1ccc(Oc2ccc(Nc3ccnc4cc(-c5ccc(CN6CCCCC6)o5)ccc34)cc2)nc1 [GW567143] | 13% | 0% | 0% | 0% | 0% | 0% | 26% | 0% | 4% | 0%
CCn1cnc2c(NCc3ccccc3)ncnc21 [SKF-96418] | 0% | 0% | 7% | 17% | 0% | 4% | 19% | 0% | 0% | 3%
COc1cccc2c(-c3ccncc3)c(-c3ccc(F)cc3)nn12 [GW468513] | 5% | 0% | 0% | 0% | 0% | 16% | 0% | 0% | 13% | 1%
O=C(Nc1c(F)cccc1F)c1cc(C(=O)c2ccccc2F)c[nH]1 [GSK1326180] | 8% | 3% | 9% | 0% | 0% | 0% | 0% | 0% | 0% | 0%
COC(=O)Nc1nc2ccc(Oc3ccc(NC(=O)Nc4cc(C(F)(F)F)ccc4F)cc3)cc2[nH]1.Cl [GW654607] | 0% | 6% | 16% | 0% | 0% | 97.6% | 10% | 0% | 0% | 0%
CNc1nccc(-c2ccc3c(N)n[nH]c3c2)n1 [GSK2206003] | 3% | 0% | 0% | 32% | 9% | 28% | 4% | 0% | 25% | 1%
Cc1cccc(Nc2nc(NCCN)ncc2C(N)=O)c1 [GSK1292139] | 0% | 0% | 79% | 33% | 0% | 0% | 16% | 5% | 49% | 0%
CN(c1ccc(NC(=O)N2CCN(CCCN3CCOCC3)CC2)cc1)c1ccnc(Nc2ccc(CS(C)(=O)=O)cc2)n1.Cl [GW830899] | 0% | 0% | 0% | 8% | 0% | 0% | 0% | 34% | 10% | 0%
Cc1ccc(C)c(NC(=O)Nc2ccc(C)c(-c3ccc(C(=O)Nc4ccncc4)cc3)c2)c1 [GSK1398473] | 0% | 16% | 9% | 28% | 0% | 0% | 0% | 0% | 13% | 0%
O=C(Nc1n[nH]c2cc(-c3cccs3)ccc12)C1CC1 [SB-731284] | 0% | 0% | 0% | 0% | 0% | 85% | 29% | 0% | 0% | 0%
COc1cc(Nc2nccc(N3CCC(NC(=O)Nc4ccc5c(c4)OCO5)C3)n2)cc(OC)c1OC (centres unmarked) [GSK1379766] | 0% | 0% | 0% | 0% | 0% | 0% | 0% | 0% | 11% | 0%
CC(C)(C)c1ccc(C(=O)Nc2cn3cc(-n4ccnc4)ccc3n2)cc1 | 0% | 13% | 10% | 5% | 19% | 0% | 25% | 7% | 0% | 0%
Fc1cc(Cl)ccc1Nc1ccnc2cc(-c3ccc(CN4CCOCC4)o3)ccc12 [GW560109] | 12% | 0% | 0% | 0% | 0% | 19% | 16% | 0% | 6% | 0%
